A short description of the experiment: NCI Yeast Anticancer Drug Screen. Data for the wt2 strain (AID 169).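 Also: 0% = growth of vehicle-treated yeast cultures.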 The settings on record: S. cerevisiae wt2 strain growth inhibition, hits give high values. On the procedure:
Growth inhibition of yeast strains with defined genetic alterations is measured as a screen for potential anti-cancer activity. Selected strains with alterations in DNA damage repair or cell cycle control were exposed to compounds and growth inhibition was measured relative to vehicle treated controls. The strain used in this assay is wt2

The panel holds about 79,000 compounds, 15% with a hit somewhere; the sample as a whole holds those more often. A number with no mark means an inactive call. The source made the active and inactive calls. Rule as the data show it: active = growth inhibition above about 70%; inactive = the rest.

For `COc1cc(/C=N/Nc2nnc3c4ccccc4c4ncccc4c3n2)cc(OC)c1OC`, the growth inhibition (at 1.2 µM) is -5%; the growth inhibition (at 3.7 µM) is -1%; the growth inhibition (at 11.0 µM) is -2%; the growth inhibition (at 33.0 µM) is -3%; the growth inhibition (at 100.0 µM) was -4%.

For `Nc1cc(N)c(N=Nc2cccc3c(S(=O)(=O)O)cccc23)cc1N=Nc1cc([N+](=O)[O-])ccc1O`, the growth inhibition runs as follows: (at 1.2 µM) -14%; (at 3.7 µM) -11%; (at 11.0 µM) -26%; (at 33.0 µM) 6%; (at 100.0 µM) 47%.

For the molecule `Cc1c2ccnc(C(=O)NCCN(C)C)c2cc2c3cc(O)ccc3n(C)c12`, the growth inhibition (at 1.2 µM) is 1%; the growth inhibition (at 3.7 µM) is 2%; the growth inhibition (at 11.0 µM) is 7%; the growth inhibition (at 33.0 µM) is 20%; the growth inhibition (at 100.0 µM) is 30%.

Consider `NC(N)=NS(=O)(=O)c1ccc(Nc2c3ccccc3nc3c(C(=O)NCCO)cccc23)cc1`, for which the growth inhibition runs as follows: (at 1.2 µM) 0%; (at 3.7 µM) 0%; (at 11.0 µM) 1%; (at 33.0 µM) 0%; (at 100.0 µM) 20%.

`C=C1C(=O)OC2CC1C(OC(C)=O)C/C(C)=C/CC/C(C)=C\CCC2(C)O` (stereo not given): the growth inhibition runs as follows: (at 1.2 µM) -2%; (at 3.7 µM) -4%; (at 11.0 µM) 12%; (at 33.0 µM) 17%; (at 100.0 µM) 93% (active).

For `CN(C)N=Nc1ccccc1C(=O)NC#N`, the growth inhibition is -8% (at 1.2 µM); -1% (at 3.7 µM); 98% (active) (at 11.0 µM); 99% (active) (at 33.0 µM); 99% (active) (at 100.0 µM).

For `Cc1nc(Nc2ccccc2[N+](=O)[O-])sc1C(=O)CC(=O)C(=O)Nc1c(C(C)C)cccc1C(C)C`, the growth inhibition (at 1.2 µM) was -1%; the growth inhibition (at 3.7 µM) is 0%; the growth inhibition (at 11.0 µM) was 0%; the growth inhibition (at 33.0 µM) was 2%; the growth inhibition (at 100.0 µM) is 0%.

Regarding `CCCOC(=O)C(F)C(Br)C(=O)OCCC` (stereo not given), the growth inhibition is 57% (at 1.2 µM); 98% (active) (at 3.7 µM); 98% (active) (at 11.0 µM); 98% (active) (at 33.0 µM); 100% (active) (at 100.0 µM).

For the origin of these results see PubChem BioAssay (NCI).
